In all, about 44,000 sequences went through this assay and about 4,100 (9.3%) were called active. Rule as the data show it: active = GI50 up to about 1.1 µM and inactive = higher. The list comes from a sample in which actives are over-represented; it also holds similar and randomly drawn sequences. Measured potencies and affinities stand elsewhere.

The experiment has as its system MDA-MB-435.
In the case of “[Bis(aminomethyl)tetramethylenesilane]dichloropaltinum(II), CHEMBL2146205”, the GI50 was found to be 3.51 µM.
The substance “[Bis(aminomethyl)tetramethylenesilane]tetrachloropaltinum(IV), CHEMBL2146189” came in with a GI50 of 9.02 µM.
Next, CISPLATIN, CHEMBL11359: 5.96 µM.
As to “[Bis(aminomethyl)pentamethylenesilane]dichloropaltinum(II), CHEMBL2146202”, it took 1.31 µM to inhibit growth by half (GI50).
The figure for “[Bis(aminomethyl)pentamethylenesilane]tetrachloropaltinum(IV), CHEMBL2146204” is 0.438 µM.
Regarding “[Bis(aminomethyl)dimethylsilane]tetrachloroplatinum(IV), CHEMBL2146190”, the GI50 amounted to 13.9 µM.

(Values after ChEMBL document CHEMBL1201862, “PubChem BioAssay data set” (2004).)
